MITF primary: MITF inhibitors, primary screen, biochemical, AlphaScreen, human; Microphthalmia-associated transcription factor (Homo sapiens), O75030; 650,000 compounds, 0.91% hits; AlphaScreen MITF homodimerization, bead proximity signal; inhibition, % at 2.6 µM; in the data active means inhibition above about 50%;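 further: 0% = vehicle wells with protein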
FBW7 act: FBW7 E3 ligase activators, primary screen, biochemical, AlphaScreen, human | 650,000 compounds, 0.13% hits | F-box/WD repeat-containing protein 7 (Homo sapiens), Q969H0 | AID 1259310, 2017 | normalized activity (activation), % at 26.1 µM | AlphaScreen FBW7–phospho-cyclin E peptide binding, activator screen; in the data active means normalized activity above about 1.9%;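 further: purified mutant Fbw7 with reduced substrate affinity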
GPR151 ag: activators of human GPR151, primary screen, cell-based, PathHunter beta-arrestin, luminescence; G-protein coupled receptor 151 (Homo sapiens), Q8TDV0; PathHunter beta-arrestin GPR151 cells; activation, % at 11.2 µM; 650,000 compounds, 1% hits; AID 1508602, 2020; in the data active means activation above about 4.9%;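 further: 0% = median of compound wells and 100% = cells with positive control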
Target sequence (Q8TDV0 whole entry, looked up): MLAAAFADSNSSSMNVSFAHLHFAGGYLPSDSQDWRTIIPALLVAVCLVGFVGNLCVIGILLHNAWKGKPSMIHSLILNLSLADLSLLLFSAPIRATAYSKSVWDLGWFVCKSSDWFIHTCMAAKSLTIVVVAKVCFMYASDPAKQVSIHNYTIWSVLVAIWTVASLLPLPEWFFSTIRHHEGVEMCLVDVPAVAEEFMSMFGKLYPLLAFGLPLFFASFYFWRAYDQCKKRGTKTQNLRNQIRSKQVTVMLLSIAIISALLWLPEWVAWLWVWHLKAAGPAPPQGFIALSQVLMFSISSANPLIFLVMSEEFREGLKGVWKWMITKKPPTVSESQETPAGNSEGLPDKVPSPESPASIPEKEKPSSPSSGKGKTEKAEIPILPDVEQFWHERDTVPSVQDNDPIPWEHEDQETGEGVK
TEAD-YAP block: TEAD-YAP interaction inhibition, primary screen, TEAD-YAP interaction inhibitor project, luminescence, HEK-TIYL cells. TEAD-Gal4/YAP UAS-luciferase luminescence. inhibition, % at 9.12 µM. 640,000 compounds, 1.4% hits. AID 1259422, 2018; in the data active means inhibition above about 32%;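 further: 0% = median of test compound wells and 100% = reference inhibitor wells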
MITF inh conf: MITF inhibitors, retest of hits, confirmation, biochemical, AlphaScreen, triplicate; 4,700 compounds, 16% hits; inhibition, % at 2.6 µM; AID 1259372, 2018; AlphaScreen MITF homodimerization, biotin/His-MITF beads; shares compounds with MITF primary;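 active means inhibition above a cutoff derived from the DMSO control wells, cut at about 28% in these data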;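 further: 0% = MITF dimer wells with DMSO only; inhibitors lower the bead chemiluminescence by keeping MITF from dimerizing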
AS interf DR: AlphaScreen optical interference compounds, dose response, counter-screen, biochemical, HTS; 480 compounds, 6% hits; IC50, µM; AlphaScreen optical interference counterscreen, cell-free; shares compounds with MITF primary; call rule not given here
AS interf ctr: AlphaScreen optical interference compounds, counter-screen for MITF inhibitor project, biochemical, triplicate | shares compounds with MITF primary | LysRS AlphaScreen counterscreen, signal interference | inhibition, % at 2.6 µM | 4,700 compounds, 7.6% hits | AID 1259376, 2018;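 active means inhibition above a cutoff derived from the DMSO control wells, cut at about 30% in these data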
Active calls of the source: *; nt = no result given. Compounds with a hit are over-represented: about 3.4% of the library has one in this group of screens.

SMILES	MITF primary	FBW7 act	GPR151 ag	TEAD-YAP block	MITF inh conf	AS interf ctr	others
CN(C)CC(C)(C)CNCC(O)COCc1ccc2c(c1)OCO2 (configuration not stated)	57.0*	0.1	-0.5	1.8	8.6	12.8
CN1C(=O)[C@H]2CN(C(=O)NC3CCCCC3)CCN2C(=O)[C@@H]1CO	76.4*	-0.2	0.4	-0.1	71.0*	-10.8	AS interf DR=>6.48
O=C(Nc1cccc(C(=O)n2nnc3ccccc32)c1)c1ccccc1	-8.7	0.1	-8.3	-9.4	nt	nt
CCOC(=O)C1CCN(C(=O)COc2ccc(C)cc2)CC1	16.2	0.1	-0.4	10.0	nt	nt
CC(C)n1c(N2CCC(N3CCOCC3)CC2)nc2c(Nc3ccccc3)ncnc21	-1.6	0.0	1.4	3.9	nt	nt
Cn1c(CN2CCN(C(=O)CN3C(=O)CCC3=O)CC2)nc2ccccc21	53.9*	-0.2	3.0	0.5	2.1	11.7
O=C(c1nccs1)C1CCN(C(=O)Cn2cnc3ccccc3c2=O)CC1	9.0	0.2	0.7	12.6	nt	nt
O=[N+]([O-])c1cc2c(cc1CN1CCCCCC1)OCO2	51.6*	-0.3	0.2	4.5	2.9	1.2
Cc1ccc(NC(=O)Cc2cccs2)c(Br)c1	17.2	0.2	-0.4	-15.5	nt	nt
Clc1ccc(CN2CCN(Cc3c[nH]c4ccccc34)CC2)cc1	74.7*	-0.3	-1.1	-9.2	84.0*	9.4	AS interf DR=>5.86
NNc1nc(NN)c2c3c(sc2n1)CCC3	-5.6	-0.5	-0.6	-10.8	nt	nt
N#Cc1ccc2cnc(Nc3ccc(-n4cnc(N5CCOCC5)n4)cc3)nc2c1	-9.3	0.1	0.6	-0.1	nt	nt
CC(=O)c1[nH]c(C)c(C(C)=O)c1C	-6.4	-0.1	-0.6	-5.9	nt	nt
CCN1CCN(CCCOc2ccc3c(c2)CCC3)CC1	61.2*	0.1	0.1	6.3	4.5	4.8
COc1ccccc1/C=C1/NC(=O)N(c2cccc(Cl)c2)C1=O	18.3	0.2	-1.4	-6.1	nt	nt
CC1CCC(N2C(=O)C3C(C(=O)Nc4cccc(Cl)c4)C4C=CC3(O4)C2C(=O)NC2CCCC(C)C2C)CC1 (configuration not stated)	-5.1	0.0	-0.3	4.7	nt	nt
NNc1nc(NN)nc(Nc2ccccc2)n1	65.2*	-2.0	-1.7	3.2	97.4*	100.3*
N#Cc1c(N)nc(SCC(N)=O)c(C#N)c1-c1ccccc1Cl	84.9*	0.2	2.3	-11.7	2.6	4.7
COCC(=O)NCCNc1nc2c(c(=O)n(C)c(=O)n2C)n1Cc1cc(C)ccc1C	76.7*	0.0	-0.3	6.5	1.0	9.2
C=CCn1c(SC(C)C#N)nnc1-c1ccc(Br)cc1 (configuration not stated)	6.6	0.0	-1.2	8.4	nt	nt
CCCNC(=O)C1CCC(CNS(=O)(=O)c2ccc(OC)cc2)CC1 (configuration not stated)	-10.4	0.0	-0.5	-3.5	nt	nt
CN(CC(=O)Nc1c2c(nc3c1CCC3)CCCC2)Cc1ccccc1	68.0*	-0.1	-0.7	-0.4	1.6	0.6
CCOc1ccc(N2CSC3=C(C#N)C(c4ccc(C)o4)CC(=O)N3C2)cc1 (configuration not stated)	39.8	-0.7	0.0	-1.2	nt	nt
Cc1ccccc1CN1CCN(C(=O)c2cccnc2)CC1	60.9*	-0.1	1.5	-7.3	18.2	-1.4
Cc1ccc(C(=O)Nc2ncc(Cc3cccc(Cl)c3)s2)cc1	20.0	0.6	0.1	11.3	nt	nt
SMILES	MITF primary	FBW7 act	GPR151 ag	TEAD-YAP block	MITF inh conf	AS interf ctr	others
O=c1[nH]c2c([N+](=O)[O-])cccc2c2ccccc12	8.3	0.2	0.8	13.4	nt	nt
Cc1cc(NC(=O)C(C)NCc2ccc(F)cc2)no1 (configuration not stated)	14.3	-0.4	1.0	-42.4	nt	nt
c1coc(CN2CCN(C3CCCCC3)CC2)c1	64.0*	0.1	0.0	-1.9	7.0	2.1
CC(=O)c1cccc(NC(=O)c2ccc(N3CC4CC(C3)c3cccc(=O)n3C4)c(NC(=O)c3ccccc3Br)c2)c1 (configuration not stated)	-9.4	-0.1	-0.8	-4.3	nt	nt
C=CCNCC(O)COc1cc(Cl)ccc1Cl (configuration not stated)	53.3*	-0.2	0.8	4.4	-11.2	-3.2
COc1ccc(-c2[nH]c(-c3ccc4c(c3)OCO4)nc2-c2ccccc2)cc1	-3.3	-0.2	0.5	1.1	nt	nt
CCN(CCN(C)C)Cc1ccc(Cl)cc1Cl	55.7*	0.0	0.0	-6.2	-4.7	-5.5
CCN1CCN(CCCOc2ccc(OC)cc2)CC1	28.5	-0.1	0.7	-3.0	nt	nt
CCN1CCCC1CNCC(O)COc1ccccc1 (configuration not stated)	55.6*	0.3	-0.8	2.4	-12.1	-7.3
C=C/C=C(\C(C)=C(C)C)N(C(C)=O)C1=NCCCS1	64.7*	0.0	0.9	3.3	11.7	11.3
NC(=O)C(=O)N/N=C/C(c1ccccc1)c1ccccc1	2.2	0.0	-0.2	0.7	nt	nt
O=c1ccc(-c2ccc3cnc(Nc4ccc(-n5cnc(N6CCOCC6)n5)cc4)nc3c2)c[nH]1	60.1*	0.9	-0.5	-13.3	5.0	-2.4
O=C(c1ccccc1F)N1CCN(C2CCN(Cc3ccccc3)CC2)CC1	60.8*	-0.1	0.1	5.3	9.2	17.9
COc1ccc(C2CCN(Cc3cccnc3)CC2)cc1	64.0*	0.2	0.1	2.0	10.1	9.2
COc1cccc(NC(=O)Cn2cc(C(=O)c3ccccc3)c(=O)c3cc(Cl)ccc32)c1	1.3	0.0	-0.1	-1.7	nt	nt
CN(C)C1CCN(c2cc(-c3cn[nH]c3)ccc2NC(=O)C2COc3ccc(F)cc3C2)C1 (configuration not stated)	12.4	-0.1	0.2	2.3	nt	nt
CCC(C)NCCOCCOc1ccc(C)cc1OC (configuration not stated)	53.9*	0.0	-0.6	-6.2	4.8	11.8
COc1cc(Br)ccc1OCC(=O)N/N=C/c1ccccc1	-3.5	0.0	1.2	-2.7	nt	nt
Cc1ccccc1OCC(O)CN1CCN(CC(O)COc2ccccc2C)C(C)C1 (configuration not stated)	55.0*	0.0	-1.4	3.0	-5.8	-4.7
O=C(CSc1ccc(-c2cccnc2)nn1)NCc1ccccc1	51.0*	0.1	0.1	7.9	4.7	-3.2
Cc1cc2nc(-c3ccc(N)cc3O)oc2cc1C	6.6	0.0	-0.3	30.6	nt	nt

Source: PubChem BioAssay (The Scripps Research Institute Molecular Screening Center)
